Bioassay records deposited in PubChem BioAssay by The Scripps Research Institute Molecular Screening Center.
Compounds with a hit are over-represented: about 2.3% of the library has one in this group of screens.
PP1 counter = PP1-alpha (human) inhibition in PP5 counter-screen; purified PP1alpha, OMFP fluorescence; 320,000 compounds, 0.9% hits; AID 2235; P62136; inhibition, % at 6.7 µM;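 active = inhibition above the mean inhibition of all tested compounds plus 3 SD, computed separately for each screening campaign, cut at about 15% in these data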
Target sequence (P62136 whole entry, looked up): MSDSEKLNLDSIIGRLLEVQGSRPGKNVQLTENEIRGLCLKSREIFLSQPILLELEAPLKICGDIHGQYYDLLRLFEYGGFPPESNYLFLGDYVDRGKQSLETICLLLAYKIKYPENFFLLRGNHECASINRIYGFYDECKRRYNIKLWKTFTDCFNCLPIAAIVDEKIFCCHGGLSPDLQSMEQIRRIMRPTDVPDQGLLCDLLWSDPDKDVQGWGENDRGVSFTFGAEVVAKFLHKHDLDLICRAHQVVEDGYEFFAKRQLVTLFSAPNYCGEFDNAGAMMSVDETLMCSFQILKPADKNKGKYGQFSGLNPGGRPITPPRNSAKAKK
MsrA inh = bovine MsrA inhibition. purified bovine MsrA, absorbance read-out. 360,000 compounds, 0.75% hits. AID 651718. inhibition, % at 15.5 µM; in the data active = inhibition above about 4.5%
ZTA DNA inh = ZTA (EBV) inhibition in EBNA-1 counter-screen; P03206; ZTA-DNA binding, fluorescence polarization; inhibition, % at 11 µM; 320,000 compounds, 0.15% hits; in the data active = inhibition above about 33%
Target sequence (P03206 whole entry, looked up): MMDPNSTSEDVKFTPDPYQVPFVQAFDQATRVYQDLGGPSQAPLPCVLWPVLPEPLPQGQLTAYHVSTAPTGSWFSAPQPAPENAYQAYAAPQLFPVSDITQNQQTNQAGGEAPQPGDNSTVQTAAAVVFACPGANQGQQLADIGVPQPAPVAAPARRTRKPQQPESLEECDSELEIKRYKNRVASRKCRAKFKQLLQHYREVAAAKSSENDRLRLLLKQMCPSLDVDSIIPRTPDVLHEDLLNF
MsrA act = activates bovine MsrA enzyme; activation, % at 10.6 µM; purified bovine MsrA, absorbance read-out; AID 602163; 360,000 compounds, 0.3% hits; in the data active = activation above about 7.5%
EBNA-1 inh = blocks EBNA-1 binding to DNA | EBNA-1 DNA binding, fluorescence polarization | 300,000 compounds, 0.34% hits | inhibition, % at 14.8 µM; in the data active = inhibition above about 28%
PP5 inh = blocks human protein phosphatase 5 activity. purified PP5c, OMFP substrate fluorescence. inhibition, % at 6.7 µM. 320,000 compounds, 0.18% hits. P53041;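 active = inhibition above the campaign's mean inhibition across all tested compounds plus 3 SD, cut at about 9.5% in these data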
MsrA act confirm = confirmation of bovine methionine sulfoxide reductase A activators. shares compounds with MsrA act. purified bovine MsrA, absorbance read-out. activation, % at 10.6 µM. 1,000 compounds, 12% hits. AID 602270; in the data active = activation above about 4%;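 also: enzyme coupled to thioredoxin and thioredoxin reductase with NADPH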
Numbers stand for hits; – = inactive; · = no result shown.

SMILES | PP1 counter | MsrA inh | ZTA DNA inh | MsrA act | EBNA-1 inh | PP5 inh | MsrA act confirm
O=C(CCCN=C1NS(=O)(=O)c2ccccc21)OCc1ccccc1 | – | – | – | 8.8 | – | – | –
CC1(C)CC(=O)C2=C(C1)N(CC1CCCO1)C(=O)NC2(C(F)(F)F)C(F)(F)F (configuration not stated) | – | – | – | 11.0 | – | – | –
CCCNS(=O)(=O)c1ccc(OCC(=O)NCc2ccco2)cc1 | – | – | – | 16 | – | – | –
COc1ccc(OC)c(CN2CCN(C(=O)CN3C(=O)NC4(CCCC4)C3=O)CC2)c1 | – | – | – | – | – | – | ·
COc1ccc(C(=O)N/C(=C\c2ccc3c(c2)OCO3)C(=O)Nc2ccc(C(=O)O)cc2)cc1 | – | – | – | – | – | – | ·
COc1ccc(C2CC(c3cccs3)=Nc3ccccc3S2)cc1 (configuration not stated) | – | – | – | 10 | – | – | –
COc1ccc(/C=N/Nc2nnc(C)n2N)cc1OC(C)=O | – | – | – | 11.8 | – | – | –
CCN(CC)C(=O)CSc1nc(N)c(C#N)c(-c2cccs2)c1C#N | – | – | – | – | – | – | ·
S=c1nc(-c2cc(Cl)cc(Cl)c2)[nH][nH]1 | – | – | – | – | – | – | ·
C=CCOc1ccc(/C=C\c2nc(O)c([N+](=O)[O-])c(=O)[nH]2)cc1OC | · | · | · | – | · | · | ·
CCc1ccc2c(c1)c1nc(C)sc1n2CC | – | – | – | 26.0 | – | – | –
Cc1ccc(NC(=O)NNC(=O)c2snnc2C)cc1 | – | – | – | – | – | – | ·
COc1cc(-c2nc(=S)[nH][nH]2)cc(OC)c1OC | – | – | – | 8.1 | – | – | 4.8
CC(C)c1ccc(/C=N/NC(=O)c2ccccc2Cl)cc1 | – | – | – | 13 | – | – | –
COCCNC(=O)C(c1ccc(F)cc1)N(C(=O)CCC(=O)Nc1nccs1)c1ccc(C)cc1 (configuration not stated) | – | – | – | – | – | – | ·
CCc1nnc(NC(=O)c2ccc(S(=O)(=O)N3CCc4ccccc4C3)cc2)s1 | – | – | – | – | – | – | ·
CCNC(=O)C1(C)CCCN(Cc2noc(-c3c(C)noc3C)n2)C1 (configuration not stated) | · | – | · | 9.2 | · | · | –
Cc1c(Cl)cccc1-c1ccc(CNCc2ccccn2)o1 | – | – | – | 7.7 | – | – | –
CN(C)/C=C(\C=O)c1ccc(Cl)cc1Cl | – | – | – | – | – | – | ·
CC[n+]1c(/C=C(\C)SC)sc2ccccc21 | – | – | – | – | – | – | ·
Cc1ccccc1S(=O)(=O)N1CCCc2nc(C)c(C)cc21 | · | – | · | · | · | · | ·
O=[N+]([O-])c1ccc(O)c(/C=N/Nc2nc3ccccc3[nH]2)c1 | – | – | – | – | – | – | ·
Cc1ccc(C(=O)OCC(=O)Nc2ccc(C)c(S(=O)(=O)N3CCCCC3)c2)c(O)c1 | · | – | · | – | · | · | ·
COC(=O)c1ccc(N/C=C\C(=O)c2ccc3c(c2)OCO3)cc1 | – | – | – | – | – | – | ·
CCCCN(CC(=O)NCCOC)C(=O)Cn1nnc2ccccc21 | – | – | – | – | – | – | ·
SMILES | PP1 counter | MsrA inh | ZTA DNA inh | MsrA act | EBNA-1 inh | PP5 inh | MsrA act confirm
CC1C(=O)N(Cc2cn(CCC3OCCCO3)nn2)CCS(=O)(=O)N1Cc1ccc(-c2cccc(CO)c2)cc1 (configuration not stated) | · | – | · | – | · | · | ·
CCCNC(=O)Cn1cnc([N+](=O)[O-])n1 | – | – | – | – | – | – | ·
COc1ccc(-c2nc(=S)[nH][nH]2)cc1OC | – | – | – | 10 | – | – | –
O=C1C(O)=CC(=C(c2ccccc2)c2ccccc2)c2ccccc21 | · | – | · | 9.8 | · | · | –
OCCNc1nc(SCc2ccccc2)nc2sc3c(c12)CCC3 | · | – | · | 14 | · | · | –
CCn1c2c(n(C(C)=O)c1=O)C[C@@H](c1ccccc1)[C@@H](C)[C@@H](C(=O)N1CCCC1)C2 | · | – | · | · | · | · | ·
O=C(CSc1nc2ncccc2[nH]1)c1cccc([N+](=O)[O-])c1 | – | – | – | 8.8 | – | – | –
Cc1ccc(C)c(N2CCN(S(=O)(=O)c3ccc4[nH]c(=O)ccc4c3)CC2)c1 | – | – | – | – | – | – | ·
CCOC(=O)c1sc(CS(=O)(=O)c2ccc(Cl)cc2)nc1C | – | – | – | – | – | – | ·
O=C(NC(=S)NC1C2CC3CC(C2)CC1C3)c1ccccc1 (configuration not stated) | – | – | – | – | – | – | ·
COC(=O)C1=C(C)N(Cc2ccccc2C(F)(F)F)C(=NCc2ccc(OC)cc2)NC1c1ccc(F)cc1 (configuration not stated) | · | – | · | · | · | · | ·
O=C(OCC(=O)N1CCN(Cc2ccccc2)CC1)c1cc(Cl)ccc1[N+](=O)[O-] | – | – | – | – | · | – | ·
Clc1ccc(Cn2nc(-c3ccccc3)nc2-c2ccccc2)cc1 | – | – | – | 8.7 | – | – | –
Cn1c(N)c(S(=O)(=O)NCc2ccc(Cl)cc2)c(=O)n(C)c1=O | – | – | – | 8.9 | – | – | –
Cc1ccc(-c2nc(C(=O)NCCCN3CCOCC3)cc3c2[nH]c2ccccc23)cc1 | 15 | – | – | – | – | – | ·
Cc1cc(NC(=O)CSc2nnc(-c3ccncc3)n2-c2ccc(F)cc2)no1 | – | – | – | – | – | – | ·
Cc1ccc(NCc2nnc3n2CCCCC3)c(C)c1 | – | – | – | 8.2 | – | – | –
Cc1cccc(N2CCN(S(=O)(=O)c3ccc(-c4coc(C)n4)cc3)CC2C)c1 (configuration not stated) | – | – | – | 7.7 | – | – | –
Cc1cccc(C)c1OCC(=O)NCC1CCCO1 (configuration not stated) | – | – | – | – | – | – | ·
CC(=O)NNC(=S)NC(=O)c1ccccc1 | – | – | – | 8.3 | – | – | –
CC(C)NC(=O)C1(C)CCCN1Cc1ccccc1C#N (configuration not stated) | · | – | · | – | · | · | ·
S=c1[nH]nc(-c2cccnc2)n1/N=C/c1cccs1 | – | – | – | 10 | – | – | –
COc1nccc(C(F)(F)F)c1C(=O)NC(=O)Nc1ccccc1 | – | – | – | 9.5 | – | – | –
Cc1ccc(-n2[nH]c(C)c(/C=N/c3ccccn3)c2=O)cc1 | – | – | – | – | – | – | ·
COc1ccccc1NC(=O)COC(=O)C12CC3CC(CC(Cl)(C3)C1)C2 | – | – | – | 15.2 | – | – | –
SMILES | PP1 counter | MsrA inh | ZTA DNA inh | MsrA act | EBNA-1 inh | PP5 inh | MsrA act confirm
COC(=O)Cc1[nH]n(-c2nc3ccccc3s2)c(=O)c1C(C)=Nc1ccc(Cl)cc1 | – | – | – | 8.2 | – | – | –
CC(C)N(C#N)c1nc(N2CCOCC2)nc(N2CCOCC2)n1 | – | – | – | 17 | – | – | –
CSc1ccc(/C=C/c2ccc3cccc(O)c3n2)cc1 | – | – | – | – | – | – | ·
Cc1noc(C)c1N=Nc1ccccc1C(=O)O | – | – | – | – | – | – | ·
COC(=O)[C@]12C[C@H](CC(=O)NCCCN3CCCC3=O)C(=O)N(Cc3ccc4c(c3)OCO4)C1=C[C@H](C(C)(C)C)O[C@@H]2C | · | – | · | · | · | · | ·
O=C1CCC(C(=O)OCC(=O)Nc2ccccc2Br)=NN1 | · | – | · | – | · | · | ·
Cc1cccc(C)c1NC(=O)COC(=O)C1CC1 | – | – | – | 9.7 | · | – | –
